# In the library only some 6.5% were active in any assay of this set; here they are far more common.
# Vaccinia Venus – qHTS for Stage-Specific Inhibitors of Vaccinia Orthopoxvirus: Venus Reporter Primary qHTS; Vaccinia virus Venus reporter expression, fluorescence; Potency, µM (titrated, usually from 36.5 µM), hits mostly inhibitors; actives 0.46% (n = 330,000); calls by dose curve; tested in A549 cells; also: nearly all actives have a fitted effect of over 30% in size
# VACV mCherry inh – qHTS for Stage-Specific Inhibitors of Vaccinia Orthopoxvirus: mCherry Reporter Primary qHTS | Vaccinia virus mCherry reporter infection, fluorescence | Potency, µM (highest dose often 36.5 µM), hits mostly inhibitors | actives 0.63% (n = 310,000) | AID 720579, 2013; calls by dose curve; tested in A549 cells; also: nearly all actives have a fitted effect of over 35% in size
# FMDV inh – High Throughput Screening for Foot and Mouth Disease Virus Antivirals; actives 1.2% (n = 410,000); FMDV antiviral cell-based qHTS; Potency, µM (highest dose often 57.9 µM), most hits filed as inhibitors; calls by dose curve; tested in HEK293T cells; also: read-out not given here; nearly all actives have a fitted effect of over 45% in size
# HCMV antiviral – qHTS Assay for inhibitors of the human cytomegalovirus (HCMV) | HFF cells, HCMV-luciferase reporter, 72 h; hits give low values | activity change, negative = inhibition, % at 57.5 µM | actives 4.5% (n = 410,000) | AID 1259415, 2018; in the data active = activity change below about -60%; inconclusive = no clear call, values can overlap the other calls; inactive = above about -39%
#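 HFF cells seeded 16 h at 37C, treated with compounds, infected with luciferase-reporter HCMV at MOI 1 PFU/cell; luciferase read at 72 h post infection, normalized to buffer-only and Salinomycin controls.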
# Lassa entry inh – qHTS for Inhibitors of binding or entry into cells for Lassa Virus; Lassa virus pseudotype entry inhibition, cell reporter; Potency, µM (titrated, usually from 37.9 µM), most hits filed as inhibitors; actives 1.2% (n = 300,000); calls by dose curve; tested in HEK293 cells; also: nearly all actives have a fitted effect of over 50% in size
# MARV entry inh – qHTS for inhibitors of binding or entry into cells for Marburg Virus. Marburg virus pseudotyped entry inhibition, cell reporter. Potency, µM (top dose mostly 37.8 µM), actives largely listed as inhibitors. actives 1.8% (n = 300,000); calls by dose curve; tested in HEK293 cells
# Numbers stand for hits; - = inactive; ? = inconclusive; . = no result given; ! = not confirmed by another sample; [ ] = remark or other dose.
SMILES,Vaccinia Venus,VACV mCherry inh,FMDV inh,HCMV antiviral,Lassa entry inh,MARV entry inh
CC1=C(C(=O)Nc2cc(C(=O)N3CCC(C)CC3)ccc2C)SCCO1,-[7.34 µM],-[7.34 µM],-,-63.4,.,.
CCN1/C(=C/C=C/C=C/c2sc3ccccc3[n+]2CC)Sc2ccccc21,-,-,.,.,1.8µM,4.6µM
O=C(COC(=O)/C=C/c1ccc2c(c1)OCO2)Nc1ccccc1,-,-,-,-,-,-
Cc1cc(OC(C)C)nc(-c2ccccc2O)n1,.,.,-,-,-,-
Cn1nnnc1SCC(=O)Nc1ccccc1[N+](=O)[O-],-,.,-,-,-,?
Cc1ccccc1CNC(=O)C(=O)NCC(c1ccco1)S(=O)(=O)c1cccs1 (configuration not stated),-,-,-,-,-,.
C[C@]12c3[nH]c4ccc(Cl)cc4c3CCN1C(=O)[C@@H](CC(=O)NCc1cccc(C(F)(F)F)c1)C[C@@H]2C(=O)N1CCCCC1,?,?,?,-103.7,.,.
CC(C)Cn1c(N)c(C(=O)COC(=O)/C=C/c2ccccc2)c(=O)n(C)c1=O,-,?,16µM,-76,?,10µM
Cc1oc(C(C)(C)C)cc1C(=O)NCc1ccc2c(c1)OCO2,-,-,-,-,-,-
COc1cc([C@H]2C(C(=O)c3cccs3)=C(O)C(=O)N2c2cc(C)on2)ccc1O,.,.,.,.,.,-
COc1ccccc1Oc1ccc(NC(=O)c2ccccc2C)cc1,?,?,-,-,.,.
COc1ccc(CCNC(=O)c2cc3c(=O)n(C)c4cc(Cl)ccc4c3s2)cc1OC,-,-,-,-,?,-
CCOC(=O)c1c(C)[nH]c(C)c1S(=O)(=O)NCCN1CCN(c2cc(Cl)ccc2C)CC1,.,.,-,-72,.,.
Nc1nn2c(-c3ccccc3)cc(=O)[nH]c2c1N=Nc1ccc(Br)cc1,?,16µM,-,-,.,.
CCC(Oc1nc2ccccc2nc1-c1ccccc1NC(C)=O)C(=O)c1ccccc1 (configuration not stated),-,-,-,-,18µM,-
Cc1cc(-n2c(C)cc(C(=O)COc3cc(F)ccc3[N+](=O)[O-])c2C)no1,.,.,-,?,.,.
O=C1c2ccccc2-c2cccnc21,.,.,-,-104,.,.
C[C@@H](NCCCn1cnc2c(OCc3ccccc3)ncnc21)c1cccc2ccccc12,?,?,-,-,.,.
Cn1nnnc1SCc1ccc([N+](=O)[O-])cc1,-,-,-,-,-,-
O=C(CSc1nnc(-c2ccc(F)cc2)c2ccccc12)Nc1ccccc1Cl,-,-,-,-,?,-
Cc1cc(C(=O)COc2ccc(-c3nnco3)cc2)c(C)n1Cc1ccccc1,.,.,?,-70,?,?
COc1cc2c(c(OC)c1OC)C(c1ccccc1)(c1ccccc1)CC2NC(=O)C(F)(F)F (configuration not stated),.,.,.,.,.,-
COc1ccc2cc([C@@H](C)C(=O)O)ccc2c1,-,-,2.24µM,-,.,.
CN(C)c1cccc(CNc2nccc3[nH]c(-c4cccc(F)c4)nc23)c1,.,.,.,-,.,.
Cc1cccc(OCCn2c(CCNC(=O)C3CCCCC3)nc3ccccc32)c1,-,-,.,.,.,.
SMILES,Vaccinia Venus,VACV mCherry inh,FMDV inh,HCMV antiviral,Lassa entry inh,MARV entry inh
Cc1cccc(Nc2nc(N)c([N+](=O)[O-])c(NCc3ccccc3)n2)c1,?,?,-,-94.2,?,?
C[n+]1c(-c2ccccc2)cc(CCCCc2cc(-c3ccccc3)[n+](C)c(-c3ccccc3)c2)cc1-c1ccccc1,-,-,?,-98,-,?
COc1cc([C@@H](NC(=O)C(F)(F)F)C2CCCCC=C2c2ccccc2)cc(OC)c1OC (some centres not stated),.,.,.,.,-,-
CCC(CO)Oc1cc(NCc2cccc(C)c2)c2ncn(C(C)C)c2c1 (configuration not stated),-,?,-,-76,.,.
Nc1nc(Nc2ccccc2)nc(NCc2ccccc2)c1[N+](=O)[O-],?,?,?,-75.2,?,?
Cc1ccc(-c2csc3nc4ccc(C(=O)NCCO)cc4c(=O)n23)cc1,-,-,-,-90,.,.
CSc1cccc(NC(=S)N2CCCN(Cc3cccc(Cl)c3)C2)c1,-,-,-,-,?,4.5µM
CCOc1cc(/C=N/NC(=O)Cn2nc([N+](=O)[O-])cc2C)cc(Br)c1OCc1ccccc1F,.,.,-,-96,-,?
CC(=O)c1ccc(OCCCC(=O)NC2CCCc3ccccc32)cc1 (configuration not stated),-,-,-,-86,-,-
CCc1ccc(S(=O)(=O)NCCc2csc3nc(-c4ccccc4)nn23)s1,-,-,-,-78.9,-,.
C/C(=N\NC(=O)C1CCCN(S(=O)(=O)c2ccccc2)C1)c1ccccn1 (configuration not stated),?,?,?,-93,?,?
C=C(CCC(=O)c1ccccc1)C(=O)c1ccccc1,?,-,?,-81.3,?,?
COc1ccc(NC(C)C(=O)N/N=C/c2ccc([N+](=O)[O-])s2)cc1 (configuration not stated),13µM,8.9µM,-,?,-,-
S=C(NCCSCc1ccc(Cl)c(Cl)c1)Nc1ccccc1,-,-,-,-,?,?
COc1cccc(/C=C2\SC(=S)N(CCCC(=O)NC3=NCCS3)C2=O)c1,.,.,-,-,.,.
O=C(c1cc(-c2ccc(Cl)cc2)n[nH]1)N1CCN(S(=O)(=O)c2ccc(Br)s2)CC1,?,11µM,-,?,?,.
CCCSc1ccc(C(=O)Nc2ccc(F)cc2F)cn1,-,-,-,-62.2,-,?
CN1CCC(N(C)S(=O)(=O)c2ccc(NC(=O)COc3ccc(Cl)cc3)cc2)CC1,.,.,-,-,.,.
CCCCNC(=O)C1(C)CCC(=O)N1CCOC (configuration not stated),-,-,-,-,.,.
COc1ccc(OC)c(CCNC(=O)Cn2nc(C)c3c(C)n(-c4ccc(C)cc4)nc3c2=O)c1,?,-,?,-92,?,?
Cc1oc2c(c1C(=O)c1ccc(Cl)cc1)C(=O)C(=O)c1ccccc1-2,-,-,?,?,-,-
O=S(=O)(NCC1CCCO1)c1ccc(-c2ccc(Cl)cc2)cc1 (configuration not stated),-,-,-,-60,?,?
Cc1ccc(NC(=S)NC(NC(=O)c2ccccc2)C(Cl)(Cl)Cl)c(C)c1 (configuration not stated),?,?,?,-68,?,?
Cc1nc(N2CCN(Cc3ccc4c(c3)OCO4)CC2)c2cc(-c3ccccc3)sc2n1,-,?,-,-,-,7.9µM
CC(Nc1ccc2c(c1)OCCO2)C(=O)N1c2ccccc2CC1C (configuration not stated),-,-,-,-,8.9µM,-
CCOc1ccc(NC(=S)N2CCN(C/C=C/c3ccccc3)CC2)cc1,?,?,-,-,.,-
